# Source: PubChem BioAssay
# Hits are enriched below; roughly 2.5% of the tested compounds scored in any of these assays.
# MEKK2wt PB1 HTS – raises or lowers MEK5 binding to wildtype human MEKK2 PB1 domain; Q9Y2U5; bead flow cytometry, Alexa488-MEK5 binding to MEKK2 WT; actives lie on both sides; binding response (% of control), % at 10 µM; hit rate 1.1% among 290,000; AID 1531; in the data active means binding response below about 67% or above about 130%
# MEKK3 PB1 HTS – MEKK3-MEK5 PB1 interaction, increase or decrease | Q99759 | bead-based flow cytometry, Alexa488-MEK5 binding to MEKK3; actives lie on both sides; 0 = blocked by unlabeled MEK5, 100 = vehicle | binding response (% of control), % at 10 µM | hit rate 1.4% among 290,000;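 active means binding response more than 3 SD above or below the average of its plate-row segment, actives on both sides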;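 further: Alexa488 bead fluorescence after subtracting the streptavidin-only scavenger bead signal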
# GRK2 aptamer HTS – human GRK2 inhibition via aptamer displacement; P25098; bead flow cytometry, FAM-aptamer displacement from GRK2; inhibition of aptamer binding, % at 10 µM; hit rate 0.59% among 330,000; AID 488847;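 active means inhibition of aptamer binding above 40%, roughly 3 SD of noise, on plates passing a quality check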;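 further: median bead fluorescence of bound FAM aptamer so fluorescent compounds give negative values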
# Target sequence (P25098 whole entry, looked up): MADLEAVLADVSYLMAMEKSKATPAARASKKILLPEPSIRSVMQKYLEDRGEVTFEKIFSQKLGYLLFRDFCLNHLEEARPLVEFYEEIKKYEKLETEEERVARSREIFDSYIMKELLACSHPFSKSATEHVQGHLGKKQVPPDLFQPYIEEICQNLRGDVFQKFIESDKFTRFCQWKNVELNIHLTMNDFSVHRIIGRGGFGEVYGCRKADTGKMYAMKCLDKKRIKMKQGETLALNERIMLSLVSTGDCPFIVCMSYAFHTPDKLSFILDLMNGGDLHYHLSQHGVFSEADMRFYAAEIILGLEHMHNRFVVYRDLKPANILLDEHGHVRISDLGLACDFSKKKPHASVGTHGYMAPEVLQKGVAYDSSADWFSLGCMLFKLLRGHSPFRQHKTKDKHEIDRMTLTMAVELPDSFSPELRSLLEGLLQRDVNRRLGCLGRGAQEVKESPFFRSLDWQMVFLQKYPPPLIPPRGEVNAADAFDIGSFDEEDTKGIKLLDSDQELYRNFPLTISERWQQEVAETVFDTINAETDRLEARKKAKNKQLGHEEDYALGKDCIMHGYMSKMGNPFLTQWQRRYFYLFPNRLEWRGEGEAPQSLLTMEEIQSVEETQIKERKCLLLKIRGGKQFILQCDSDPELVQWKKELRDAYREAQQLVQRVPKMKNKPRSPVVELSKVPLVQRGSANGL
# MEKK2 mut-MEK5 – signal of MEK5 binding to mutant human MEKK2 PB1 domain. hit rate 0.35% among 290,000. percent response, % at 10 µM. AID 1530. bead flow cytometry, Alexa488-MEK5 binding to MEKK2 mutant; in the data active means percent response above about 24%, passing the limit was not always enough
# MEKK2wt confirm – raises or lowers MEK5 binding to wildtype human MEKK2, retest. shares compounds with MEKK3 PB1 HTS. bead flow cytometry, Alexa488-MEK5 binding to MEKK2 WT; actives lie on both sides. binding response (% of control), % at 10 µM. hit rate 2.4% among 5,900. AID 1892; in the data active means binding response below about 16% or above about 210%; inactive means in between
# MEKK2mut-MEK5 – signal of MEK5 binding to mutant human MEKK2, retest | shares compounds with MEKK3 PB1 HTS | bead flow cytometry, Alexa488-MEK5 binding to MEKK2 mutant | percent response, % at 10 µM | hit rate 2% among 5,900 | AID 1893; in the data active means percent response mostly above about 71%, no sharp cut-off; inactive means mostly below about 38%;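 further: higher means compound restores mutant binding toward wildtype level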
# MEKK3 confirm – confirmation of inhibitors of MEK5 binding to human MEKK3; hit rate 1.8% among 5,900; AID 1894; shares compounds with MEKK3 PB1 HTS; binding response (% of control), % at 10 µM; bead flow cytometry, Alexa488-MEK5 binding to MEKK3; hits give low values;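 active means binding response below 72% of control, or above a set upper limit, though filed actives all read lower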
# Numbers stand for hits; n = inactive; x = no result shown; [ ] = another dose, or the depositor's remark.
SMILES,MEKK2wt PB1 HTS,MEKK3 PB1 HTS,GRK2 aptamer HTS,MEKK2 mut-MEK5,MEKK2wt confirm,MEKK2mut-MEK5,MEKK3 confirm
CCN(CC)CCC(c1ccc(N(C)C)cc1)c1c(OC)cc(OC)c2ccc(=O)oc12 (stereo not drawn),n,n,n,n,x,x,x
N#Cc1ccsc1NC(=O)CN1CCN(S(=O)(=O)c2ccccc2C(F)(F)F)CC1,n,55[inhibitor],n,n,n,n,n
CN(C)S(=O)(=O)c1ccc(NC(=O)C2CC3C=CC2C3)cc1 (stereo not drawn),9.0[inhibitor],3.0[inhibitor],n,n,n,n,n
COc1ccc(C(=O)NCC(=O)N/N=C(C)\C=C\c2ccccc2)cc1OC,n,n,n,n,x,x,x
COc1ccccc1N1CCN(CCCNC(=O)Nc2ccccc2C)CC1,n,n,n,29,n,n,n
C=CCN1c2ccccc2[C@]23C[C@@H](C(=O)OC)N(C(=O)c4cc(C)oc4C)C2=NC(C(=O)OC)=C(C(=O)OC)[C@H]13,147,n,n,n,n,n,n
COc1ccc(CCN(Cc2cc3ccc(C)cc3[nH]c2=O)C(C)=O)cc1OC,n,135,n,n,n,n,n
Cc1ccc(CSc2nc3ccsc3c(=O)n2Cc2ccccn2)cc1,n,139,n,n,n,n,n
COc1ccc(C)cc1Nc1n[n+](-c2ccccc2)c(-c2ccc(SC)cc2)s1,n,n,n,29.0,n,n,n
CCCCCCCNC(=O)C1(CC2CC(c3cccc(Br)c3)=NO2)CCNCC1 (stereo not drawn),191.0,n,n,n,n,n,n
NC(=O)c1ccc(N=Cc2c(O)ccc3ccccc23)cc1,x,x,n,x,x,x,x
O=C1CCN(CCc2ccccc2)CCN1[C@H](CSc1ccc(Br)cc1)Cc1ccccc1,154.0,n,x,n,n,n,n
O=C(/C=C/c1ccco1)NC(=S)Nc1ccc(N2CCCC2)cc1,n,142,n,n,n,n,n
COc1ccccc1N1CCN(C(=O)c2ccc(CSc3ccccc3)cc2)CC1,n,128.0,n,n,n,n,n
COC(=O)c1ccc(S(=O)(=O)NCc2ccc(S(N)(=O)=O)cc2)o1,n,n,n,n,x,x,x
COc1ccc(OCC(=O)N/N=C/c2ccc(N(C)C)cc2)cc1,n,n,n,n,x,x,x
Cc1nn(CC(=O)NCC(C)c2ccccc2)c(=O)c2cc(-c3ccccc3)nn12 (stereo not drawn),n,n,n,n,x,x,x
Cc1cc2c(cc1S(=O)(=O)N(C)Cc1ccccc1)n(C)c(=O)c(=O)n2C,n,n,n,n,x,x,x
O=C(Nc1ccccc1)c1ccc(NCc2cccnc2)c(S(=O)(=O)N2CCOCC2)c1,n,123,n,n,n,n,n
O=C(Nc1c2c(nn1-c1ccccc1)CS(=O)C2)c1ccco1 (stereo not drawn),n,n,n,n,x,x,x
C#CCOc1ccc(/C=C2/C(=O)N(c3cccc(C(=O)O)c3)N=C2C)cc1OC,n,n,n,n,x,x,x
O=C(Cn1cc(C(F)(F)F)cc(Cl)c1=O)NCCc1ccccc1,n,135,n,n,n,n,n
CCCCc1n[nH]c(=S)n1Cc1ccc(C)cc1,n,48[inhibitor],n,n,n,n,n
COc1ccccc1CN1CCNC(=O)C1CC(=O)NC1Cc2ccccc2C1 (stereo not drawn),n,n,n,n,x,x,x
O=C(Nc1cccc(-c2cccc(F)c2)c1)C1CCN(CC2CCOC2)CC1 (stereo not drawn),n,n,n,n,x,x,x
SMILES,MEKK2wt PB1 HTS,MEKK3 PB1 HTS,GRK2 aptamer HTS,MEKK2 mut-MEK5,MEKK2wt confirm,MEKK2mut-MEK5,MEKK3 confirm
CCCCCCCCNC(C)C(O)c1ccc(SC(C)C)cc1 (stereo not drawn),142,n,n,48,n,n,n
Cc1cc(C(=O)OCC(=O)NC2(C#N)CCCCC2)c(C)o1,x,x,n,x,x,x,x
Nc1nc2c([N+](=O)[O-])cccc2s1,n,n,n,n,x,x,x
CSC1=C(C#N)C(c2sccc2C)CC(=O)N1 (stereo not drawn),n,n,n,n,x,x,x
Cc1ccc(-n2nc3c(c2NC(=O)/C=C\c2ccc4c(c2)OCO4)CSC3)c(C)c1,n,72[inhibitor],n,n,n,n,n
O=C(CCSCCc1ccncc1)NCCCN1CCOCC1,n,n,n,n,x,x,x
CCOC(=O)N1CCN(C(=O)c2noc3c2COc2ccccc2-3)CC1,n,n,n,n,x,x,x
CCS(=O)(=O)N1CCN(c2ccc(S(=O)(=O)N3CCOCC3)cc2)CC1,n,48[inhibitor],n,n,n,n,n
O=[N+]([O-])c1ccccc1S(=O)(=O)N1CCN(C2CCN(Cc3ccccc3)CC2)CC1,n,n,n,n,x,x,x
c1coc(CNC2CCCCCCC2)c1,n,n,n,n,x,x,x
COCCNCCCOc1ccc(Br)cc1Cl,n,n,n,n,x,x,x
CS(=O)(=O)N(CC(=O)N1CCN(c2ccc(F)cc2)CC1)c1cccc(Cl)c1,n,n,n,n,x,x,x
Nc1ccccc1C#CC(=O)c1ccccc1,n,n,n,n,x,x,x
Cc1cccc(C(=O)N(Cc2nc3ccccc3c(=O)[nH]2)C2CCCC2)c1,n,n,n,n,x,x,x
Cc1ccc(NC(=O)CCn2nc(C)cc2C)cc1,139,142,n,n,n,n,n
CC1CCCC(NC(=O)CSc2nnnn2C)C1C (stereo not drawn),-8.0[inhibitor],0.0[inhibitor],n,n,n,n,n
Cc1ccc(NC(=O)Cn2c(O)c(N=NC(N)=S)c3ccccc32)cc1,n,n,n,n,x,x,x
CCCCN1C(=O)CCC(C(=O)O)C1c1ccccc1 (stereo not drawn),-1.0[inhibitor],0.0[inhibitor],n,n,n,n,n
CC(C)=CC(=O)N1CCCc2ccccc21,n,n,n,n,x,x,x
O=C(CSc1nc2ccccc2c(=O)n1-c1ccccc1)N1CCN(CCO)CC1,3.0[inhibitor],2.0[inhibitor],n,n,n,n,n
C#CCOCCOCCOCCNc1nc(N2CCN(C(=O)[C@H](Cc3ccc(O)cc3)n3cc([C@@H](N)CC(C)C)nn3)CC2)nc(N2CCN(C(=O)[C@H](Cc3cc4ccccc4[nH]3)n3cc([C@@H](N)CC(C)C)nn3)CC2)n1,230,n,x,99,245,93,n
CN(C)c1ccc(C(CN)c2c[nH]c3ccccc23)cc1 (stereo not drawn),n,69.0[inhibitor],n,n,n,n,n
COc1ccc(NC(=O)CC2C(=O)N(c3ccc(Cl)cc3)C(=S)N2CCc2ccccn2)cc1 (stereo not drawn),n,130,n,n,n,n,n
Cc1cc(N/N=C/c2ccccc2Cl)nc(NCc2ccccc2)n1,146.0,n,n,n,n,n,n
C[n+]1nc(Nc2cccc3ccccc23)sc1-c1ccc(C(=O)O)cc1,n,n,x,n,x,x,x
CCOC(=O)C(=Cc1ccc(Br)cc1)C(=O)OCC,n,n,n,n,x,x,x
